Data taken from PubChem BioAssay (NCATS).
Records with an inconclusive call do not appear. Active and inactive are the calls of the source. Calls follow the shape of the dose curve; as a rule, active = well fitted curve in the direction sought with a large enough effect; inconclusive = small, poorly fitted or top-dose-only effect, or another doubt; inactive = no such curve, though single readings can be large; an effect the other way counts as inactive or inconclusive. Where a SMILES comes first, the peptide text is derived from it. The star is where a group is joined. Cbz = O=C(OCc1ccccc1)*; CH2F = FC*

Tests used:
[1] = system: NIH3T3; experiment: qHTS assay to identify novel small-molecules to repurpose for Merkel cell carcinoma treatment (AID 1296009); conditions: MCC and control cell lines, CellTiter-Glo viability, 72 h; at 44.8 µM (top of the series) unless noted; also: nearly all actives have a fitted effect of over 60% in size
Outline: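 qHTS format: cells treated with library compounds in DMSO across 8 (NPC) or 11 (MIPE) concentrations. Readout after 72 hr at 37 degree celsius was CellTiter-Glo luminescence.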

[2] = system: C33A; experiment: Primary qHTS to identify gynecologic anti-cancer compounds using libraries of approved drugs and bioactive compounds (AID 1345084); conditions: Gynecologic cancer cell panel viability, ATPlite luminescence, 48 h; series mostly up to 57.5 µM; also: % is scaled to controls: 0 for no effect and ±100 for the full control effect; nearly all actives have a fitted effect of over 55% in size
Outline: (§1)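 Five-concentration response, 48 h; readout is ATP-driven luciferase luminescence.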

[3] = system: CAOV3; experiment: as above; conditions: Gynecologic cancer cell panel viability, ATPlite luminescence, 48 h; series mostly up to 57.5 µM
Outline: as §1

[4] = system: CASKI; experiment: as above; conditions: Gynecologic cancer cell panel viability, ATPlite luminescence, 48 h; series mostly up to 57.5 µM
Outline: as §1

[5] = system: Es-2; experiment: as above; conditions: Gynecologic cancer cell panel viability, ATPlite luminescence, 48 h; series mostly up to 57.5 µM
Outline: as §1

[6] = system: HeLa; experiment: as above; conditions: Gynecologic cancer cell panel viability, ATPlite luminescence, 48 h; series mostly up to 57.5 µM
Outline: as §1

[7] = system: Hek293T; experiment: as above; conditions: Gynecologic cancer cell panel viability, ATPlite luminescence, 48 h, control line for the selectivity index; series mostly up to 57.5 µM
Outline: as §1

[8] = system: JEG-3; experiment: as above; conditions: Gynecologic cancer cell panel viability, ATPlite luminescence, 48 h; series mostly up to 57.5 µM
Outline: as §1

[9] = system: OV90; experiment: as above; conditions: Gynecologic cancer cell panel viability, ATPlite luminescence, 48 h; series mostly up to 57.5 µM
Outline: as §1

[10] = system: PA-1; experiment: as above; conditions: Gynecologic cancer cell panel viability, ATPlite luminescence, 48 h; series mostly up to 57.5 µM
Outline: as §1

[11] = system: SKOV3; experiment: as above; conditions: Gynecologic cancer cell panel viability, ATPlite luminescence, 48 h; series mostly up to 57.5 µM
Outline: as §1

[12] = system: Tov-21-G; experiment: as above; conditions: Gynecologic cancer cell panel viability, ATPlite luminescence, 48 h; series mostly up to 57.5 µM
Outline: as §1

[13] = system: Tov112D; experiment: as above; conditions: Gynecologic cancer cell panel viability, ATPlite luminescence, 48 h; series mostly up to 57.5 µM
Outline: as §1

C=C(C)[C@@]1(O)C[C@@]2(C)C(=CC1=O)CC[C@@H](O)[C@@H]2C
inactive: outcome [1] | Potency [2] | Potency [3] | outcome [4] | Potency [5] | Potency [6] | Potency [7] | Potency [8] | Potency [9] | Potency [10] | Potency [11] | Potency [12] | Potency [13]

O=C(OCc1ccccc1O[C@@H]1O[C@H](CO)[C@@H](O)[C@H](O)[C@H]1O)C1(O)C=CCCC1O (stereo partly drawn)
inactive: outcome [1] inactive [at 17.4 µM] | Potency [2] | Potency [3] | outcome [4] | Potency [5] | Potency [6] | Potency [7] | Potency [8] | Potency [9] | Potency [10] | Potency [11] | Potency [12] | Potency [13]

COC(=O)CC[C@H](NC(=O)[C@H](CC(C)C)NC(=O)OCc1ccccc1)C(=O)N[C@@H](Cc1cnc[nH]1)C(=O)N[C@@H](CC(=O)OC)C(=O)CF (Cbz-LE(OMe)HD(OMe)-CH2F)
inactive: outcome [1] inactive [at 9.27 µM] | activity change, negative = cytotoxicity [2] 16.8% [at 11.6 µM] | activity change, negative = cytotoxicity [3] 7.02% [at 11.6 µM] | activity change, negative = cytotoxicity [4] 26% [at 11.6 µM] | activity change, negative = cytotoxicity [5] 0.76% [at 11.6 µM] | activity change, negative = cytotoxicity [6] 6.25% [at 11.6 µM] | activity change, negative = cytotoxicity [7] 2.96% [at 11.6 µM] | activity change, negative = cytotoxicity [8] -14.9% [at 11.6 µM] | activity change, negative = cytotoxicity [9] 0.73% [at 11.6 µM] | activity change, negative = cytotoxicity [10] -3.2% [at 11.6 µM] | activity change, negative = cytotoxicity [11] -4.39% [at 11.6 µM] | activity change, negative = cytotoxicity [12] 4.92% [at 11.6 µM] | activity change, negative = cytotoxicity [13] 6.4% [at 11.6 µM]

C=C1CC[C@@]2(OC1)O[C@H]1CC3[C@@H]4CC=C5C[C@H](O[C@H]6OC[C@@H](O)C(O)[C@@H]6O[C@@H]6O[C@@H](C)[C@H](O)[C@@H](O[C@@H]7O[C@H](CO)[C@@H](O)[C@H](O)[C@H]7O)[C@H]6O)C[C@@H](O)[C@]5(C)C4CC[C@]3(C)[C@H]1[C@@H]2C (stereo partly drawn)
inactive: outcome [1] inactive [at 9.27 µM] | activity change, negative = cytotoxicity [2] 2.1% [at 11.6 µM] | activity change, negative = cytotoxicity [3] -11% [at 11.6 µM] | activity change, negative = cytotoxicity [4] -7.31% [at 11.6 µM] | activity change, negative = cytotoxicity [5] -3.81% [at 11.6 µM] | activity change, negative = cytotoxicity [6] 12.1% [at 11.6 µM] | activity change, negative = cytotoxicity [7] 9.36% [at 11.6 µM] | activity change, negative = cytotoxicity [8] -8.07% [at 11.6 µM] | activity change, negative = cytotoxicity [9] 6.02% [at 11.6 µM] | activity change, negative = cytotoxicity [10] 3.82% [at 11.6 µM] | activity change, negative = cytotoxicity [11] 0.203% [at 11.6 µM] | activity change, negative = cytotoxicity [12] 7.35% [at 11.6 µM] | activity change, negative = cytotoxicity [13] 1.29% [at 11.6 µM]

CC1=CCC2C(C)(C)CCCC2(C)C1CC12OC1C(O)C(CO)=CC2O (stereo not drawn)
inactive: outcome [1] | Potency [2] | Potency [3] | outcome [4] | Potency [5] | Potency [6] | Potency [7] | Potency [8] | Potency [9] | Potency [10] | Potency [11] | Potency [12] | Potency [13]

C=C1C(=O)OC[C@H]2C(C(=O)O)=CC3CC(C)(C)C[C@@]132 (stereo partly drawn)
inactive: outcome [1] | Potency [2] | Potency [3] | outcome [4] | Potency [5] | Potency [6] | Potency [7] | Potency [8] | Potency [9] | Potency [10] | Potency [11] | Potency [12] | Potency [13]

COc1cc(/C=C/C(=O)O[C@@H]2C[C@@](O)(C(=O)O)C[C@@H](O)[C@@H]2O)ccc1O
inactive: outcome [1] | Potency [2] | Potency [3] | outcome [4] | Potency [5] | Potency [6] | Potency [7] | Potency [8] | Potency [9] | Potency [10] | Potency [11] | Potency [12] | Potency [13]

CCCC1=CC2=C(CO1)C(=O)C(C)(O)C(OC(=O)c1c(C)cc(OC)cc1O)C2 (stereo not drawn)
inactive: outcome [1] inactive [at 17.4 µM] | Potency [2] | Potency [3] | outcome [4] | Potency [5] | Potency [6] | Potency [7] | Potency [8] | Potency [9] | Potency [10] | Potency [11] | Potency [12] | Potency [13]

OC[C@H]1O[C@@H](OCc2ccccc2)[C@H](O[C@@H]2OC[C@@H](O)[C@H](O)[C@H]2O)[C@@H](O)[C@@H]1O
inactive: outcome [1] inactive [at 17.4 µM] | Potency [2] | Potency [3] | outcome [4] | Potency [5] | Potency [6] | Potency [7] | Potency [8] | Potency [9] | Potency [10] | Potency [11] | Potency [12] | Potency [13]

C[C@@]12CC3(S(=O)(=O)O)OC(O1)[C@]1(COC(=O)c4ccccc4)[C@H]3C[C@]21O[C@@H]1O[C@H](CO)[C@@H](O)[C@H](O)[C@H]1O
inactive: outcome [1] inactive [at 17.4 µM] | Potency [2] | Potency [3] | outcome [4] | Potency [5] | Potency [6] | Potency [7] | Potency [8] | Potency [9] | Potency [10] | Potency [11] | Potency [12] | Potency [13]

Cc1ccccc1-c1cc(N2CCN(C)CC2)ncc1N(C)C(=O)C(C)(C)c1cc(C(F)(F)F)cc(C(F)(F)F)c1
inactive: outcome [1] | Potency [2] | Potency [3] | outcome [4] | Potency [5] | Potency [6] | Potency [7] | Potency [8] | Potency [9] | Potency [10] | Potency [11] | Potency [12] | Potency [13]
